Screening results from PubChem BioAssay.
Only some compounds are listed: those with a hit (about 7.5% of all), similar ones and a draw of the others.
HCMV inh – human cytomegalovirus inhibition. AID 1259415. activity change, negative = inhibition, % at 57.5 µM. HFF cells, HCMV-luciferase reporter, 72 h; active compounds read low. 4.5% of 410,000 active; in the data active = activity change below about -60%; inconclusive = no clear call, values can overlap the other calls; inactive = above about -39%
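Steps: HFFs plated, 16 h 37C; compounds added; HCMV-luciferase added to MOI 1 PFU/cell; 72 h 37C; OneGlo reagent, 5 min room temperature; luminescence read, normalized to controls.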
Vaccinia mCherry – vaccinia inhibition (mCherry reporter). Vaccinia virus mCherry reporter infection, fluorescence. Potency, µM (titrated, usually from 36.5 µM), most hits filed as inhibitors. 0.63% of 310,000 active; calls by dose curve; tested in A549 cells; also: nearly all actives have a fitted effect of over 35% in size
HCV inh – inhibitors of hepatitis C virus infection; Huh7.5.1 HCVcc-Cre infection, luciferase reporter, 44 h; Potency, µM (doses to about 41.8 µM), hits mostly inhibitors; 3.4% of 340,000 active; AID 651820
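After 44 h co-culture of compound, cells and HCVcc-Cre (~0.5 moi), substrate is added for 15 min at room temperature and luciferase measured over 15 sec. Cells were seeded at 1,000/well and pre-cultured 4 h.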
Giardia FBPA inh – Giardia lamblia aldolase inhibition. AID 2451. A8B2U2. purified Giardia FBPA. Potency, µM (series often up to 59.6 µM), most hits filed as inhibitors. 0.71% of 290,000 active; also: nearly all actives have a fitted effect of over 55% in size
Target sequence (A8B2U2 whole entry, looked up): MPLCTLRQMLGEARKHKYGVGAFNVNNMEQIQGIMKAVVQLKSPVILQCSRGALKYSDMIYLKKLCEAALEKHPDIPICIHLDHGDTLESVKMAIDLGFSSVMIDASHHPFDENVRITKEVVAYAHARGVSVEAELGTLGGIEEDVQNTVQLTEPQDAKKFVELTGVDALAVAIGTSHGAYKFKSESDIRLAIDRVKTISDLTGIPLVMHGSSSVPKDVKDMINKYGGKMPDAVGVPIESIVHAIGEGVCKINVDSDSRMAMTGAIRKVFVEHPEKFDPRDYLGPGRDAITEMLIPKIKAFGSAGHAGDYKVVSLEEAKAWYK
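40 nM FBPA preincubated 10 min at RT with compound (up to 57.5 uM final), then substrate plus GAPDH/TPI/NAD/arsenate coupling and diaphorase/resazurin added. Fluorescence read after 20 min at RT, 525/598 nm.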
Vaccinia Venus – inhibitors of vaccinia virus (Venus reporter); Vaccinia virus Venus reporter expression, fluorescence; Potency, µM (highest dose often 36.5 µM), actives largely listed as inhibitors; 0.46% of 330,000 active; calls by dose curve; tested in A549 cells; also: nearly all actives have a fitted effect of over 30% in size
FMDV inh – foot and mouth disease virus antiviral activity | FMDV antiviral cell-based qHTS | Potency, µM (series often up to 57.9 µM), actives largely listed as inhibitors | 1.2% of 410,000 active; calls by dose curve; tested in HEK293T cells; also: read-out not given here; nearly all actives have a fitted effect of over 45% in size
Numbers stand for hits; 0 = inactive; ? = inconclusive; - = no result shown; ! = repeats disagree; [ ] = dose if it differs, or a comment. Unless noted, calls follow the shape of the dose curve; as a rule, active = well fitted curve in the direction sought with a large enough effect; inconclusive = small, poorly fitted or top-dose-only effect, or another doubt; inactive = no such curve, though single readings can be large; an effect the other way counts as inactive or inconclusive.

SMILES | HCMV inh | Vaccinia mCherry | HCV inh | Giardia FBPA inh | Vaccinia Venus | FMDV inh
CC(=O)NCCNC(=O)c1ccc(Sc2ccccc2)c([N+](=O)[O-])c1 | 0 | 0 | 0 | 0 | 0 | 0
COCCN(C(=O)COC(=O)CSc1ccc2ccccc2c1)c1c(N)n(Cc2ccccc2)c(=O)[nH]c1=O | 0 | 0 | 0 | - | 0 | 0
CCCCN(C)CCCNC(=O)C1CCN(c2nc3ccc(CC)cc3s2)CC1 | -108 | 0 | - | - | 0 | 0
COc1cc(-c2n[nH]c3ccnc(-c4ccccc4)c23)cc(OC)c1OC | 0 | - | - | - | - | -
Cc1oc(-c2ccc(Cl)cc2)nc1CS(=O)CC(=O)NCc1ccc(Cl)cc1 (centres undefined) | 0 | 0 | - | - | 0 | 0
COc1ccc(S(=O)(=O)n2ccc(-c3ccc4c(c3)CCC(C)(C)O4)n2)cc1 | -85.0 | 0 | 0 | 0 | 0 | 0
COc1ccc(CCN2C(=O)COc3ccccc3C2C(=O)Nc2ccc3c(c2)OCCO3)cc1OC (centres undefined) | 0 | 0 | - | - | 0 | 0
CO[C@H]1/C=C\O[C@@]2(C)Oc3c(C)c(O)c4c(O)c(c(C=NN5CCN(C6CCCC6)CC5)c(O)c4c3C2=O)NC(=O)C(C)=CC=C[C@H](C)[C@H](O)[C@@H](C)[C@@H](O)[C@@H](C)[C@H](OC(C)=O)[C@H]1C | - | 0 | - | - | 0 | -
Cc1ccc(C2=Nc3ccccc3NC(c3ccncc3)=N2)cc1 | 0 | 0 | - | - | 0 | ?
N#CNC(=Nc1ccccc1)SCc1ccc(C(=O)O)cc1 | 0 | 0 | 0 | 0 | 0 | 0
O=C(COc1ccc(Br)cc1)N(Cc1nnc(-c2ccccc2Cl)o1)C1CC1 | 0 | 0 | - | - | 0 | 0
Oc1ccccc1-c1nc(NCc2ccccc2)c2ccccc2n1 | 0 | 0 | 11.2µM | 0 | ? | 0
Brc1ccc2c(c1)C(OC1CN3CCC1CC3)c1ccccc1CS2 (centres undefined) | 0 | ? | 32µM | 0 | 11µM | 0
CCOCCCNC(=O)C(NC(=O)c1ccc(NC(C)=O)cc1)c1ccc(Cl)cc1 (centres undefined) | -62.9 | 0 | 0 | 0 | 0 | 0
COc1cc(C(=O)N(Cc2ccccc2)c2cccc(C)c2)ccc1OC(F)F | 0 | 0 | - | - | 0 | 0
COc1ccc(N(C)S(=O)(=O)c2cccc(C(=O)Nc3cc(OC)ccc3OC)c2)cc1 | 0 | 0 | 10µM | 0 | 0 | ?
COC(=O)C(NC(=O)c1ccco1)(Nc1cc(C)ccn1)C(F)(F)F (centres undefined) | 0 | 0 | 0 | ? | 0 | 0
COc1cccc(CNC(=O)[C@H]2[C@H](CO)[C@H]3Cn4c(cccc4=O)[C@@H]2N3C(=O)C2CC2)c1 | 0 | - | - | - | - | -
COc1ccccc1N(C)S(=O)(=O)c1ccc(C(=O)Nc2nccs2)cc1 | ? | - | 11.2µM | - | - | 0
CSc1nccc(-c2cc(Cl)c3c(c2)CC(CNC(=O)c2nonc2C)O3)n1 (centres undefined) | - | 0 | - | - | 0 | 0
COc1ccc(S(=O)(=O)N2CCCCC2)cc1NC(=O)CN(Cc1ccco1)Cc1ccco1 | -70 | - | 10µM | - | - | ?
O=C(CCCN1C(=O)/C(=C/c2ccccc2Cl)SC1=S)N1CCCC1 | -109.0 | - | ? | 0 | - | ?
Cc1cc(C)c2nc(/N=C(\N)NC(=O)c3ccccc3)nc(C)c2c1 | 0 | 0 | 0 | 0 | 0 | 0
Cc1ccc(-n2cnc3c(=O)[nH]cnc32)cc1 | 0 | 0 | ? | - | 0 | 0
O=C(OCCC12CC3CC(CC(C3)C1)C2)c1ccc(NCc2cc(O)ccc2O)cc1 | -77 | 0 | 2.2µM | - | ? | ?
SMILES | HCMV inh | Vaccinia mCherry | HCV inh | Giardia FBPA inh | Vaccinia Venus | FMDV inh
CCOc1cccc2sc(N(CCN(C)C)C(=O)c3cc4ccccc4cc3OC)nc12 | 0 | - | 14µM | 0 | - | 0
CCOc1ccc(-c2csc(-c3c(N)c(C(=O)c4ccc5c(c4)OCO5)n4ccccc34)n2)cc1 | 0 | 0 | - | - | 0 | 0
COc1cccc(-n2nnc(-c3nc(-c4ccccc4F)no3)c2C)c1 | 0 | 0[7.34 µM] | - | - | 0[7.34 µM] | 0
Cc1cccc(-c2cccc(NC(=O)C3CCCN(C(=O)c4ocnc4C)C3)c2)c1 (centres undefined) | 0 | 0 | ? | 0 | ? | 0
CCCOc1ccccc1/C=C1\SC(N)=NC1=O | -64 | ? | 0 | 0 | ? | 0
COCC(=O)N1CCC2(CCN(Cc3ccncc3)CC2)CC1 | - | - | - | 0 | - | 0
CCCC(=O)Nc1ccc(C(=O)Nc2cccc(OC)c2)cc1 | -73.6 | - | 0 | 0 | - | 0
COc1cccc(CNc2ncnc3ccc(-c4c(C)noc4C)cc23)c1 | 0 | - | - | 0 | - | 0
CCN(CC)CCNc1cc(C)nc2c1C(=O)C(=O)C=C2N1CCCCC1 | -98 | - | ? | 2µM | - | ?
C/C(=N\NC(=O)c1cc2ccccc2cc1O)c1ccc(C)o1 | 0 | 0 | 0 | - | 0 | 0
CC1(C(=O)Nc2cccc(NS(C)(=O)=O)c2)CCN1Cc1ccccc1OC(F)F (centres undefined) | ? | 0 | - | - | 0 | 0
O=C1COc2ccc(C(=O)CCl)cc2N1 | 0 | 0 | ? | 0 | 0 | 25µM
Cc1nnc(NC(=O)c2cc(S(=O)(=O)N3CCCCC3)ccc2Cl)s1 | 0 | 0 | 11µM | - | 0 | 0
CN(Cc1ccccc1)C(=O)COC(=O)c1cc2ccccc2oc1=O | 0 | - | 0 | - | - | 0
COc1ccc(-c2sc3ccc(N4CCOCC4)cc3c2C#CCCO)cc1 | 0 | 0 | 4µM | - | ? | ?
CC1S/C(=C(\C#N)C(=O)NCc2ccco2)N(c2ccc(F)cc2)C1=O (centres undefined) | -97 | - | 0 | 0 | 0 | 0
COc1ccc(-c2cc(C(=O)NCc3ccc(F)cc3)[nH]n2)c(C)c1 | 0 | 0 | - | - | 0 | 0
Cc1nc2ccccn2c1C(=O)N/N=C/c1ccc([N+](=O)[O-])o1 | -74 | ? | ? | ? | 7.1µM | 0
CN(C)c1ccc(-c2[nH][nH]c(=O)c2NC(=O)c2ccccn2)cc1 | -61 | 0 | - | - | 0 | 0
O=C(CSc1ccccn1)Nc1nc2ccccc2s1 | -66.3 | 0 | 0 | 0 | 0 | 0
Cc1cc(C)cc(-n2ccnc2SCC(=O)Nc2ccc3c(c2)OCO3)c1 | ? | 0 | - | - | 0 | ?
COc1cc2c(cc1OC)C(C)N(C(=O)c1cccc([N+](=O)[O-])c1)CC2 (centres undefined) | -74 | 0 | 0 | 0 | 0 | 0
CC1(C(=O)NC2CCCC2)CCC(=O)N1CCc1c[nH]c2ccccc12 (centres undefined) | 0 | 0 | - | - | 0 | 0
COc1ccc(-c2cc(C(=O)NNC(=O)c3csc(N4CCOCC4)n3)c3ccccc3n2)cc1OC | 0 | ? | 10µM | - | 0 | 0
